# Rows were chosen to be rich in hits. Some 0.49% of all compounds tested hit in one or more screens of this group.
# USP1 inh: inhibitors of human USP1/UAF1 deubiquitinase; hit rate 0.23% among 390,000; recombinant USP1/UAF1, Ub-Rhodamine cleavage fluorescence; Potency, µM (highest dose often 57.1 µM), for the others: top-dose activity change, negative = inhibition, hits mostly inhibitors; O94782; AID 743255; also: % is scaled to controls: 0 for no effect and ±100 for the full control effect; nearly all actives have a fitted effect of over 60% in size
#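 High-throughput fluorogenic screen: 1nM USP1/UAF1 complex, Ub-Rho substrate 150nM final, 50mM HEPES pH 7.8 with 0.5mM EDTA, 0.1 mg/ml BSA, 1mM TCEP and 0.01% Tween-20.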
# EPAC1 antag: antagonists of human EPAC1. O95398. EPAC1 GEF assay, Rap1b-BODIPY-GDP exchange fluorescence. Potency, µM (titrated, usually from 115 µM), without a hit: at the highest dose activity change, negative = inhibition, usual class: inhibitors. hit rate 0.14% among 360,000. AID 720709;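 also: plate controls were vehicle for no effect and positive control for full effect; nearly all actives have a fitted effect of over 50% in size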
# EPAC2 antagonist: antagonists of human EPAC2; Q8WZA2; EPAC2 GEF exchange of Rap1B-BODIPY-GDP, fluorescence; Potency, µM (doses to about 114 µM), for the others: at the highest dose activity, negative = inhibition, actives largely listed as inhibitors; hit rate 0.18% among 360,000; also: % is scaled to controls: 0 for no effect and ±100 for the full control effect; nearly all actives have a fitted effect of over 45% in size
# EPAC1 agonist: activates human EPAC1 exchange factor; O95398; EPAC1 agonist qHTS, biochemical assay; response scale: 100% = response to 6.5 mM cAMP; Potency, µM (highest dose often 154 µM), inactives show at the top dose activation, actives largely listed as activators; hit rate 0.073% among 360,000; AID 720707; also: nearly all actives have a fitted effect of over 60% in size
#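 Nucleotide exchange by EPAC1 (100 nM) on Rap1B–BODIPY-GDP (250 nM) in the presence of 50 uM GDP is tracked fluorescently at 480/540 nm over 30 min. Signals are normalized to a 6.5 mM cAMP control.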
# EPAC2 agonist: agonists of human EPAC2 (RAPGEF4); Q8WZA2; EPAC2 activation, biochemical qHTS; response scale: 100% = 6.5 mM cAMP response; Potency, µM (doses to about 154 µM), without a hit: top-dose activation, actives largely listed as activators; hit rate 0.079% among 360,000; AID 720711; also: nearly all actives have a fitted effect of over 50% in size
#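 qHTS, titration series. 100 nM EPAC2 / 250 nM Rap1B-BODIPY-GDP / 50 uM GDP; RT; ex 480/em 540 nm, 5-min reads to 30 min. Norm. to 6.5 mM cAMP = activation.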
# Active calls of the source: *; u = inconclusive; x = no result given; ! = a repeat was not active. Calls follow the shape of the dose curve; as a rule, active = well fitted curve in the direction sought with a large enough effect; inconclusive = small, poorly fitted or top-dose-only effect, or another doubt; inactive = no such curve, though single readings can be large; an effect the other way counts as inactive or inconclusive. Potency is read from the fitted curve at half-maximal effect.
SMILES,USP1 inh,EPAC1 antag,EPAC2 antagonist,EPAC1 agonist,EPAC2 agonist
O=C1CC(c2cccc(Cl)c2Cl)c2cc3c(cc2N1)OCCO3 (stereo not given),-23%,x,x,x,x
CCCc1cc(=O)[nH]c2nnc(SCC)n12,-6%,x,x,x,x
Oc1ccc(N=Cc2ccc(O)c(O)c2)cc1,7.9µM*,40µM*,u,21%,5%
CCN(C(=O)CSc1nc(-c2ccccc2)no1)c1cccc(C)c1,-16%,x,x,x,x
COc1cc(C(=O)NC2CC(=O)N(c3cccc(F)c3)C2)cc(OC)c1OC (stereo not given),-2%,x,x,x,x
CC1CC(C)CN(S(=O)(=O)c2ccc3c(c2)CCN3C(=O)CCC(=O)O)C1 (stereo not given),-6%,-5%,-18%,-7%,2%
CC1=Nc2cc(C(=O)NCCc3ccc(Cl)cc3)ccc2Sc2c(C)ccc(C)c21,-30%,x,x,x,x
COc1ccc(C=C(C#N)C(=O)c2ccccc2)cc1,x,5%,4%,12%,3%
COc1ccc(CNC(=O)CCc2c(C)c3cc4c(C)c(C)oc4cc3oc2=O)cc1OC,-19%,x,x,x,x
CN(C)c1ccc(/C=C/C(=O)c2ccc3c(c2)OCO3)cc1,25µM*,89%,59%,63µM*,100µM*
CCCn1nc(-c2ccccc2)c2nc3ccccc3nc21,u,4%,206%,17%,-218%
O=C1c2ccccc2-c2onc3c(N4CCN(C5CCCCC5)CC4)cc(NCCO)c1c23,16µM*,x,x,x,x
N#Cc1c(-c2ccccc2)nc(SCc2cccc(Cl)c2)[nH]c1=O,-18%,u,89µM*,-5%,-11%
O=S(=O)(O)c1ccc(O)c2cc(Nc3ccccc3)ccc12,13µM*,10µM*,u,19%,28%
Cc1nc(Nc2cnc(/C=C/c3cc(C(=O)Nc4cccc(C(F)(F)F)c4)ccc3C)cn2)cc(N2CCNCC2)n1,u,-22%,50µM*,8%,u
COc1cc(/C=C2/SC(=O)NC2=O)ccc1OC(=O)c1ccco1,-6%,-21%,-2%,-9%,-5%
CN1C2CCC1/C(=C/c1cccn1C)C(=O)/C2=C\c1cccn1C,28µM*,49%,49%,u,u
CCOc1cc(/C=C2\SC(=Nc3ccc(CC)cc3)NC2=O)ccc1OCC(=O)O,-10%,35µM*,3%,u,2%
O=c1c(/C=N/Nc2ccccc2)c(Sc2nnnn2-c2ccccc2)nc2ccccn12,3.2µM*,5%,49%,4%,-65%
CNC(=O)C1CCC(Cn2c(=O)c3sccc3n(CC(=O)Nc3ccc(C)c(F)c3)c2=O)CC1 (stereo not given),-4%,x,x,x,x
O=C1NN(c2cccc(Br)c2)C(=O)/C1=C/c1ccc(-c2cc([N+](=O)[O-])ccc2O)o1,-8%,-17%,40µM*,-6%,-14%
COc1ccc(S(=O)(=O)n2nc(C)c(S(=O)(=O)N3CCC(C)CC3)c2C)cc1OC,-16%,x,x,x,x
Cc1ccc(CNc2ccc3c(c2)OCO3)cc1,28µM*,9%,9%,2%,-7%
COc1ccc(N2C(=O)[C@@H]3[C@H](C2=O)[C@H]2c4ccccc4C=CN2[C@@H]3C(=O)Nc2ccccc2)cc1,u,-7%,13%,0%,-10%
COc1cccc2c1NC(C(=O)O)C1CC=CC21 (stereo not given),25µM*,u,15%,1%,4%
SMILES,USP1 inh,EPAC1 antag,EPAC2 antagonist,EPAC1 agonist,EPAC2 agonist
CCOc1ccc(Oc2ccccc2NC(=O)CN2C(=O)NC3(CCCC3)C2=O)cc1,-2%,-20%,-4%,28µM*,-5%
COc1ccc(-c2nnc(SCC(=O)Nc3ccc(C(C)=O)cc3)nc2-c2ccc(OC)cc2)cc1,-13%,x,x,x,x
CC(=O)NC(c1ccc(C(C)C)cc1)c1c(O)ccc2ccccc12 (stereo not given),-21%,-12%,u,17%,11%
N#CC1=C2SCN(Cc3ccco3)CN2C(=O)CC1c1c(F)cccc1Cl (stereo not given),13µM*,-14%,u,1%,12%
COc1cccc2c1C(=O)c1c(O)c3c(c(O)c1C2=O)C[C@](O)(C(C)=O)C[C@H]3O[C@@H]1C[C@@H](N)[C@@H](O)[C@@H](C)O1,13µM*,41%,53%,5%,0%
CCOC(=O)N1CCN(c2cc(NCCC(=O)O)c3c4c(onc24)-c2ccccc2C3=O)CC1,14µM*,16%,-17%,1%,11%
CC1(C)CC[C@]2(C(=O)O[C@@H]3O[C@H](CO)[C@@H](O)[C@H](O)[C@H]3O)CC[C@]3(C)C(=CCC4[C@@]5(C)CC[C@H](O[C@@H]6O[C@H](C(=O)O)[C@@H](O[C@H]7OC[C@@H](O)[C@@H](O)[C@@H]7O)[C@H](O)[C@H]6O)C(C)(C)C5CC[C@]43C)[C@@H]2C1 (stereo not given in full),-27%,-9%,10%,-15%,1%
O=C(O)CN1C(=O)/C(=C\c2ccccc2OCc2ccc(Cl)cc2Cl)SC1=S,u,u,u,5%,-1%
CCC[C@H]1CC(=O)C=C(c2ccsc2)ON1C(=O)OC(C)(C)C,-22%,-10%,18µM*,-19%,9%
C[n+]1c(-c2ccccc2)cc2c(=Cc3ccc([N+](=O)[O-])cc3)c3ccccc3n21,3.5µM*,-1%,0%,12%,10%
Cc1ccc(NC(=O)CSCC(=O)N(C)CCOc2ccc(Cl)cc2)cc1,-17%,1%,-15%,6%,0%
CC1(C)N([O-])c2cc([N+](=O)[O-])ccc2[N+]1=O,25µM*,71µM*,u,1%,8%
C=CCOc1ccc(C2C(C(=O)c3cccs3)=C(O)C(=O)N2c2nnc(C)s2)cc1 (stereo not given),48%,8%,11%,-11%,-72%
C[C@]12CC[C@@H]3c4ccc(OS(=O)(=O)O)cc4CC[C@H]3[C@@H]1CCC2=O,-26%,22µM*!,5%,-23%,10%
O=C(N/N=C\c1c(O)ccc2ccccc12)c1ccc(S(=O)(=O)N2CCCCC2)cc1,u,-22%,28%,1%,100µM*
Oc1c(C(c2ccccc2F)N2CCN(Cc3ccccc3)CC2)sc2nc(-c3ccco3)nn12 (stereo not given),-9%,x,x,x,x
CC(=O)C1=C(C)OC2(O)c3ccccc3C(=O)C12O (stereo not given),8.9µM*,79µM*,-24%,4%,21%
COc1cccc2c1C(=O)c1c(O)c3c(c(O)c1C2=O)CC(O)(C(=O)CO)CC3OC1CC(N(C)C)C(O)C(C)O1 (stereo not given),u,25%,12%,u,-3%
COc1ccccc1CCC(=O)OCC(=O)Nc1cc(C)nn1-c1ccccc1,-22%,-11%,2%,100µM*,6%
O=C(CSc1nc2ccccc2o1)NCc1ccc2c(c1)OCO2,-22%,12%,22µM*,-9%,5%
Brc1ccc(-c2csc(-c3c[nH]c4ccccc34)n2)cc1,-26%,-5%,-4%,16%,40µM*
O=C(CC1C(=O)N(c2ccc(F)cc2)C(=O)N1Cc1cccnc1)Nc1ccc(F)cc1 (stereo not given),6%,x,x,x,x
Cc1nc2ccccc2c(=O)n1/N=C/c1ccc(O)c(O)c1O,-16%,u,3%,7%,-4%
CC(C)CCNC(=O)CN1C(=O)CSc2ccc(S(=O)(=O)N3CCC(C)CC3)cc21,-2%,x,x,x,x
CCOc1ccccc1CNC(=O)c1ccc(Cn2c(SCc3ccccc3)nc3cccnc32)cc1,-19%,x,x,x,x
CS(=O)(=O)C1=NSC2=NC(=O)/C(=C\c3cccn3-c3ccc(Cl)cc3)C(=N)N21,-4%,35µM*,-17%,9%,-8%
CCN1CCN(C(c2ccc(OC)cc2)c2c(O)cc(C)n(Cc3ccco3)c2=O)CC1 (stereo not given),-15%,x,x,x,x
